Data from PubChem BioAssay (NCI).
About 83,000 compounds went through this panel and 20% of them were active in at least one assay; those are over-represented in the sample as a whole.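 Compound tested at a single concentration for 48 hours in 96-well plates; a percent growth value below 10 was scored as active.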 The source made the active and inactive calls.

What was measured:
Test in all cases: NCI-60 one-dose screen, 48 h (100 = growth as untreated, 0 = no growth, -100 = all killed)
Details in all cases: 10 µM unless noted
[1] = tested on: NCI-H23 lung
[2] = tested on: NCI-H226 lung
[3] = tested on: NCI-H322M lung
[4] = tested on: HOP-62 NSCLC
[5] = tested on: NCI-H460 lung
[6] = tested on: HOP-92 NSCLC
[7] = tested on: NCI-H522 lung
[8] = tested on: A549/ATCC NSCLC
[9] = tested on: 786-0 renal
[10] = tested on: COLO 205 colon
[11] = tested on: DU-145 prostate
[12] = tested on: K-562 leukemia
[13] = tested on: MALME-3M melanoma
[14] = tested on: MDA-MB-231 breast
[15] = tested on: RXF 393 renal
[16] = tested on: SF-268 CNS
[17] = tested on: SF-295 CNS
[18] = tested on: SF-539 CNS
[19] = tested on: UACC-257 melanoma
[20] = tested on: M14 melanoma

Measured: growth

CC1(C)CC(O)CCCCCCOc2c(CN)cccc2NC(=O)c2nc(cnc2N)-c2ccc(cc2)S1(=O)=O (stereo not given)
active: [5] -30.2% | [9] -15.4% | [12] -26.3% | [13] -71.5% | [18] -60.5% | [20] -72.7%
inactive: [1] 28% | [2] 48.6% | [3] 44.4% | [4] 44.7% | [6] 115% | [7] 12.6% | [8] 27.9% | [10] 22.9% | [11] 15.1% | [14] 39.8% | [15] 19.6% | [16] 26.1% | [17] 21.3% | [19] 21.9%

COc1ccc(OC)c(-c2cc(-c3ccc(Cl)cc3)c3c(N)c(C(=O)c4ccc(Cl)cc4)sc3n2)c1
inactive: [1] 91.4% | [2] 96.1% | [3] 93.6% | [4] 81.3% | [5] 105% | [6] 90.9% | [7] 86.1% | [8] 97.3% | [9] 97.3% | [10] 110% | [11] 107% | [12] 118% | [13] 89.7% | [14] 90.4% | [15] 115% | [16] 100% | [17] 99.2% | [18] 101% | [19] 98.2% | [20] 102%

CN[C@@H](C)C(=O)N[C@H]1CCS[C@H]2CC(C)(C)[C@@H](C(=O)N[C@H]3c4ccccc4C[C@H]3OCC#CC#CCO[C@@H]3Cc4ccccc4[C@@H]3NC(=O)[C@H]3N4C(=O)[C@@H](NC(=O)[C@H](C)NC)CCS[C@H]4CC3(C)C)N2C1=O
inactive: [1] 57.6% | [2] 129% | [3] 92.4% | [4] 66.8% | [5] 114% | [6] 79.4% | [7] 56.9% | [8] 95.3% | [9] 99.2% | [10] 103% | [11] 101% | [12] 100% | [16] 124% | [17] 86.8% | [19] 101% | [20] 103%
active: [13] -42.8% | [14] -51.2% | [15] 2.22% | [18] -43.6%

O=C(Cc1ccccc1)NNc1nc(Cl)nc(N2CCN(C(c3ccccc3)c3ccccc3)CC2)n1
active: [7] -26.6% | [12] 9.78%
inactive: [1] 83% | [2] 94.2% | [3] 89.7% | [4] 98.6% | [5] 102% | [6] 74.3% | [8] 98.5% | [9] 95.4% | [10] 98.6% | [11] 110% | [13] 99.6% | [14] 84.4% | [15] 85.8% | [16] 100% | [17] 98.6% | [18] 102% | [19] 90.6% | [20] 81.6%

Cc1cc2nc3c4cc([N+](=O)[O-])ccc4n(CCN(C)C)c3nc2cc1C
active: [1] -26.8% | [2] -25.3% | [3] -15.1% | [4] 5.3% | [5] 1.25% | [6] -10.7% | [7] -17% | [8] -45.8% | [9] 5.9% | [10] -42.3% | [11] 8.55% | [12] 0.995% | [13] -40.1% | [14] -1.27% | [15] -50.6% | [16] -0.874% | [17] 0.581% | [18] -14.5% | [19] -1.98% | [20] -27.3%

CC(=O)c1ccc(NS(=O)(=O)c2cccc(C(=O)Nc3ccc(Br)cc3)c2)cc1
inactive: [1] 36.4% [25 µM] | [2] 43% [25 µM] | [3] 89% [25 µM] | [4] 82% [25 µM] | [5] 75.7% [25 µM] | [6] 47.7% [25 µM] | [7] 46.4% [25 µM] | [8] 61.9% [25 µM] | [9] 58.7% [25 µM] | [10] 77.7% [25 µM] | [11] 94.6% [25 µM] | [12] 44.4% [25 µM] | [13] 56.2% [25 µM] | [14] 94.1% [25 µM] | [15] 61.7% [25 µM] | [16] 60.8% [25 µM] | [17] 23.8% [25 µM] | [18] 66.5% [25 µM] | [19] 44.6% [25 µM] | [20] 63.9% [25 µM]

COc1ccc(C(=O)NNc2nc(Cl)nc(N3CCN(C(c4ccccc4)c4ccccc4)CC3)n2)cc1
inactive: [2] 90.1% | [3] 57.6% | [4] 86.5% | [5] 101% | [6] 74% | [8] 92.6% | [9] 69.1% | [10] 60.5% | [11] 67.7% | [13] 46.3% | [16] 86.6% | [17] 96.8% | [18] 33.4% | [19] 65.2% | [20] 31.3%
active: [1] 3.63% | [7] -33% | [12] -16.5% | [14] -1.74% | [15] 9.64%

Cc1cnc(C(=O)Nc2nc3ccc(S(=O)(=O)Nc4ccc(C(C)(C)C)cc4)cc3[nH]2)cn1
active: [5] 1.67% | [10] 6.64% | [15] -13.9% | [18] -33.6% | [20] 1.89%
inactive: [1] 37.4% | [2] 31.3% | [3] 41.6% | [4] 42.5% | [6] 37.4% | [7] 24.4% | [8] 21.6% | [9] 22.7% | [11] 12.4% | [12] 11.4% | [13] 43.8% | [14] 30.6% | [16] 48.1% | [17] 21.9% | [19] 59.1%

O=C(/C=C(/C=C/c1csc2ccccc12)OB(F)F)/C=C/c1csc2ccccc12
inactive: [1] 23% | [2] 27.9% | [3] 96.9% | [4] 90.7% | [5] 66.7% | [6] 44.6% | [8] 70.1% | [11] 28.5% | [12] 23.2% | [17] 87% | [18] 40.8% | [19] 57.7%
active: [7] 2.34% | [9] -2.14% | [10] -2% | [13] 9.2% | [14] 2.45% | [15] -28.4% | [16] 5.79% | [20] 8.88%

COc1ccc(C(=O)/C=C/c2cc3ccccc3n3nnnc23)cc1
inactive: [1] 103% | [2] 105% | [3] 103% | [4] 103% | [5] 112% | [6] 109% | [7] 94% | [8] 105% | [9] 91.4% | [10] 122% | [11] 115% | [12] 91.8% | [13] 108% | [14] 106% | [15] 106% | [16] 108% | [17] 102% | [18] 107% | [19] 114% | [20] 110%

CCCCNC(=O)Oc1ccc(/C(=C(\C)c2ccccc2)c2ccc(OCCN3CCCCC3)cc2)cc1
active: [12] 5.45% | [19] -24.1% | [20] -15.6%
inactive: [1] 67.9% | [2] 86.8% | [3] 75.3% | [4] 77.9% | [5] 40.5% | [6] 68.1% | [7] 73.1% | [8] 57.8% | [9] 27.1% | [10] 14.3% | [11] 82.3% | [13] 44.6% | [14] 73% | [15] 53.2% | [16] 67.7% | [17] 42.6% | [18] 31%

CN1CCN(C(=O)[C@]23CCC(C)(C)C[C@H]2C2=CC[C@@H]4[C@@]5(C)C/C(=C/c6ccncc6)C(=O)C(C)(C)[C@@H]5CC[C@@]4(C)[C@]2(C)CC3)CC1
inactive: [1] 72.4% | [2] 68.7% | [3] 87.6% | [4] 83.1% | [5] 33.1% | [6] 41% | [7] 55.9% | [8] 43.8% | [9] 67.2% | [10] 41.9% | [11] 68.4% | [12] 19% | [13] 57.7% | [14] 64.2% | [15] 27.6% | [16] 64.4% | [17] 67.1% | [18] 69.3% | [19] 57.5% | [20] 57.4%

O=C(/C=C/c1ccc[nH]1)c1ccc(-n2ccc(C(F)(F)F)n2)c(F)c1
inactive: [1] 88.7% | [2] 84% | [3] 85.1% | [4] 103% | [5] 100% | [6] 92.4% | [7] 69.5% | [8] 87.4% | [9] 91.8% | [10] 119% | [11] 99.8% | [12] 77.4% | [13] 84.6% | [14] 87.1% | [15] 91.1% | [16] 93.6% | [17] 90.2% | [18] 69.7% | [19] 99.7% | [20] 94.3%

COC(=O)/C=C1\S/C(=N\NC(=O)c2cc3ccc2/C=C\c2ccc(cc2)/C=C\3)N(Cc2ccccc2)C1=O
inactive: [1] 77.4% | [2] 64.8% | [3] 93.3% | [4] 77.2% | [5] 93.7% | [6] 75.5% | [7] 15.9% | [8] 77% | [9] 49.6% | [10] 72.7% | [11] 83.2% | [12] 18.9% | [13] 88.4% | [14] 56.8% | [15] 15.6% | [16] 85% | [17] 89.4% | [18] 43.3% | [19] 81% | [20] 63.4%

O=C(Nc1ccc(NC(=O)c2cc(=O)[nH]c3ccccc23)cc1)Nc1cccc(Cl)c1
inactive: [1] 87.9% | [2] 70% | [3] 80.2% | [4] 66.2% | [5] 86.3% | [6] 81.1% | [7] 84.6% | [8] 93.5% | [9] 98.3% | [10] 90.1% | [11] 105% | [12] 83.5% | [13] 90% | [14] 78.7% | [15] 95.3% | [16] 65.3% | [17] 95.3% | [18] 84.1% | [19] 98.2% | [20] 93%
